# Reference: PubChem BioAssay (NCATS)
# Inconclusive results are not listed. Values without a mark were called inactive. Calls of active or inactive are those of the source. Calls come from the whole dose curve.
# Biological target: Atrial natriuretic peptide receptor 2 (Homo sapiens) (UniProt P20594)
# Test: Natriuretic polypeptide receptor (hNpr2) antagonism - Pilot subtype selectivity assay (AID 1347050)
# Conditions: NPR2-expressing cells, cGMP antagonist-mode read-out; series mostly up to 38.3 µM; activity change, negative = inhibition: at the top concentration
# Method in brief: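 Read-out: GloSensor luminescence (CCD imager), baseline vs post-stimulation. HEK293 cells expressing hNpr2; compounds pre-incubated 30-50 min at ambient temperature; hNppC 1 nM final, 20 min.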
# % is set by controls: 0 for no effect and ±100 for the full control effect; potency is the fitted concentration of half-maximal effect.
# Sequence of Atrial natriuretic peptide receptor 2 (Homo sapiens) (P20594 whole entry, looked up): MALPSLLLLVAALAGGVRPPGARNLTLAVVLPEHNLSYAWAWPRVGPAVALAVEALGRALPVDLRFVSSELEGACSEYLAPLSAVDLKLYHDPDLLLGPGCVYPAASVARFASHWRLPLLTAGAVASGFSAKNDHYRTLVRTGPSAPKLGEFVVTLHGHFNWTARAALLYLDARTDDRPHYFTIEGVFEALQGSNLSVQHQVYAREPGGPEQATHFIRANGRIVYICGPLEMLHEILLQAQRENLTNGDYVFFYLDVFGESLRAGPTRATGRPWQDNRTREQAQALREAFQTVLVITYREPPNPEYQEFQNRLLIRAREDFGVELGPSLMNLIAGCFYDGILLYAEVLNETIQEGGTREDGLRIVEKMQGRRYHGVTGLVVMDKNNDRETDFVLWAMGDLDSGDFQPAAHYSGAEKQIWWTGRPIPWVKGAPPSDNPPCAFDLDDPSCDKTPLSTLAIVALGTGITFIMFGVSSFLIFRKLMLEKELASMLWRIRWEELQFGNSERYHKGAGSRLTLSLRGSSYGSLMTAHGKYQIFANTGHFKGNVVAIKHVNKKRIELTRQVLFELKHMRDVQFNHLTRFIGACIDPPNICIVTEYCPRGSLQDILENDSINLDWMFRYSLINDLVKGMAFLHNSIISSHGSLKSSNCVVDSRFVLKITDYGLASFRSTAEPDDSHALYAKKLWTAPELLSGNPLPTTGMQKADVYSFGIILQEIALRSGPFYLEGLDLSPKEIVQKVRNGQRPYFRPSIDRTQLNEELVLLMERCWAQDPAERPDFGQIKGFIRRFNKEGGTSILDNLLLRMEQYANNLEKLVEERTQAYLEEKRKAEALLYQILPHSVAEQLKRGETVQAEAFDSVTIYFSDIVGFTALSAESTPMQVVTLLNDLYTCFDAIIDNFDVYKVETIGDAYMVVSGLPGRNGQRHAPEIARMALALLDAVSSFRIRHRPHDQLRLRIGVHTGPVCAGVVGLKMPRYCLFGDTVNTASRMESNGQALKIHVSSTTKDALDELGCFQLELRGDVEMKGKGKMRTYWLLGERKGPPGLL
Compound,"activity change, negative = inhibition [%]",Potency
OCC1O[C@H]([S-])[C@H](O)[C@@H](O)[C@@H]1O.[Au+] (stereo not given in full),5.42,
Cn1c(=O)c2[nH]c(-c3ccccc3)nc2n(C)c1=O,1.83,
CCCn1c(=O)c2[nH]c(-c3ccc(OCC(=O)NCCN)cc3)nc2n(CCC)c1=O,-3.82,
CN1CCc2cc(O)c(O)cc2C(c2ccccc2)C1 (stereo not given),0.606,
CC[C@@H](C)[C@H]1O[C@]2(CC[C@H]1C)C[C@@H]1C[C@@H](CC=C(C)[C@@H](O[C@H]3C[C@H](OC)[C@@H](O[C@H]4C[C@H](OC)[C@@H](O)[C@H](C)O4)[C@H](C)O3)[C@@H](C)C=CC=C3CO[C@@H]4[C@H](O)C(C)=C[C@@H](C(=O)O1)[C@]34O)O2,-4.07,
N#C/C(=C\c1c[nH]c2ccccc12)C(=O)c1ccc(O)c(O)c1,6.66,
CC(C)(C)c1ccc(S(=O)(=O)/C=C/C#N)cc1,,7.36 µM (active)
NC[C@@H]1O[C@H](C23CC4CC(CC(C4)C2)C3)Cc2c1ccc(O)c2O,-27.5,
CN(C)c1ccc(/C=C2\C(=O)Nc3ccccc32)cc1,,10.4 µM (active)
CC(C)ON([C@@H](C(=O)NO)C(C)C)S(=O)(=O)c1ccc(-c2ccccc2)cc1,9.3,
CN(C)c1nc2c(Br)c(Br)c(Br)c(Br)c2[nH]1,-26.5,
C[C@@H](NC(=O)/C(C#N)=C/c1ccc(O)c(O)c1)c1ccccc1,-5.23,
COc1ccccc1N1CCN(CCCCNS(=O)(=O)c2cccc3c(N(C)C)cccc23)CC1,-20.9,
CN1C2CC(OC(=O)[C@H](CO)c3ccccc3)CC1C1OC12 (stereo not given in full),9.57,
N=C(N)SCCc1ccc(CCSC(=N)N)cc1,2.06,
COc1cccc(OC)c1OCCNCC1COc2ccccc2O1 (stereo not given),-15.3,
COC1=C(OC)C(=O)c2ccccc2C1=O,9.23,
CCCCCCCCCCCCCCCCCCNC(=O)OCC(COP(=O)([O-])OCC[n+]1ccsc1)OC (stereo not given),8.05,
O=C(O)CCCC[C@@H]1CCSS1,-3.02,
CC(=O)/C=C1\C(=O)N(C)c2ccccc21,,14.7 µM (active)
C[N+](C)(C)CC(=O)[O-],0.653,
N#C/C(=C\c1ccc(O)c(O)c1)C(=O)NCCCc1ccccc1,6,
Oc1ccccc1O,2.92,
N.N.N.N.N.N.N.N.N.N.N.N.N.N.O.O.[Ru+4].[Ru+5].[Ru+5],-4.93,
c1ccc(-c2ccccn2)nc1,15.2,
NCCCCC(=O)O,-0.816,
N#C/C(=C\c1ccc(O)c(O)c1)C(=O)c1ccc(O)c(O)c1,5.72,
CSc1ccccc1N1CCN(CCCCCC(=O)NC2CCCc3ccccc32)CC1 (stereo not given),5.23,
N[C@@H](CC(=O)O)C(=O)O,-0.109,
O=C(O)[C@@H]1C[C@H](C(=O)O)N1,2.52,
